Compounds with a hit are over-represented: about 12% of the library has one in this group of screens.
JMJD2A Tudor: qHTS Assay for Inhibitors of JMJD2A-Tudor Domain; Lysine-specific demethylase 4A (Homo sapiens), O75164; AlphaScreen JMJD2A-Tudor / H3K4me3 peptide binding; Potency, µM (titrated, usually from 114 µM), without a hit: top-dose activity change, negative = inhibition, usual class: inhibitors; hit rate 4.4% among 390,000; AID 504339, 2011; also: % is scaled to controls: 0 for no effect and ±100 for the full control effect; nearly all actives have a fitted effect of over 50% in size
BAZ2B inh: qHTS Assay for Inhibitors of BAZ2B. Bromodomain adjacent to zinc finger domain protein 2B (Homo sapiens), Q9UIF8. AlphaScreen BAZ2B-H3K14Ac peptide displacement. Potency, µM (highest dose often 114 µM), without a hit: top-dose activity change, negative = inhibition, usual class: inhibitors. hit rate 4.4% among 360,000. AID 504333, 2011; also: % is scaled to controls: 0 for no effect and ±100 for the full control effect; nearly all actives have a fitted effect of over 60% in size
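In this displacement format the biotinylated H3(5-23) peptide acetylated at Lys14 serves as ligand at 50 nM, with BAZ2B at 50 nM in PBS pH 7.4 containing 0.01% Tween-20. Donor and acceptor beads are 10 ug/mL final.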
G9a inh: qHTS Assay for Inhibitors of Histone Lysine Methyltransferase G9a; Histone-lysine N-methyltransferase EHMT2 (Homo sapiens), Q96KQ7; G9a H3K9 monomethylation, AlphaScreen, 2 h; Potency, µM (doses to about 102 µM), for inactives: at the highest dose activity, negative = inhibition, actives largely listed as inhibitors; hit rate 8.8% among 350,000; also: % is scaled to controls: 0 for no effect and ±100 for the full control effect; nearly all actives have a fitted effect of over 75% in size
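G9a (20 nM) was preincubated 15 min with compound, then reacted 2 h at room temperature with 500 nM biotin-H3K9 peptide and 20 µM SAM. Monomethyl-H3K9 detected by AlphaScreen using anti-H3K9me1 antibody.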
Sfp inh: qHTS Assay for Inhibitors of Bacillus subtilis Sfp phosphopantetheinyl transferase (PPTase). 4'-phosphopantetheinyl transferase ffp (Bacillus subtilis), Q9F4F7. Biochemical Sfp PPTase activity, qHTS. Potency, µM, inactives show largest response in the series, negative = inhibition, most hits filed as inhibitors. hit rate 3.5% among 310,000. AID 1490, 2009;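 also: the enzyme is Sfp with the accession as filed and its product quenches rhodamine fluorescence; 0% = enzyme reaction without inhibitor and -100% = no enzyme wells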
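Step 1, compound plus 15 nM Sfp-PPTase, 15 min, room temperature. Step 2, add rhodamine-CoA (5 uM) and BHQ-2-YbbR (12.5 uM). Step 3, read 525/598 nm fluorescence at 0 and 30 min.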
L3MBTL1 inh: qHTS Assay for the Inhibitors of L3MBTL1. Lethal(3)malignant brain tumor-like protein 1 (Homo sapiens), Q9Y468. AlphaScreen L3MBTL1–H3K9me1 peptide binding. Potency, µM (top dose mostly 57.1 µM), inactives show top-dose activity, negative = inhibition, actives largely listed as inhibitors. hit rate 0.66% among 230,000; also: % is scaled to controls: 0 for no effect and ±100 for the full control effect; nearly all actives have a fitted effect of over 60% in size
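AlphaScreen assay: L3MBTL1 (50 nM final) was preincubated 30 min at room temperature with biotinylated H3(1-15)K9me1 peptide (75 nM final), then 30 min with library compounds; streptavidin donor and nickel chelate acceptor beads (10 ug/mL final) added, 30 min dark.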
HP1b chromo inh: HTS for Inhibitors of HP1-beta Chromodomain Interactions with Methylated Histone Tails | Chromobox protein homolog 1 (Homo sapiens), P83916 | AlphaScreen HP1-beta / biotin-H3K9me3 peptide binding | Potency, µM (titrated, usually from 114 µM), without a hit: at the top dose activity change, negative = inhibition, usual class: inhibitors | hit rate 0.56% among 390,000 | AID 540317, 2011; also: nearly all actives have a fitted effect of over 70% in size
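HP1-beta protein (50 nM final) preincubated 30 min at room temperature with biotinylated H3(1-18)K9me3 peptide (50 nM) in PBS pH 7.4, 0.01% Tween-20, then compound added for 30 min. AlphaScreen streptavidin donor/nickel chelate acceptor beads (10 ug/mL final), 30 min dark, luminescence read.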
The depositor's hits bear a star; u = inconclusive; x = no result given; [ ] = dose if it differs, or a comment. Calls follow the shape of the dose curve; as a rule, active = well fitted curve in the direction sought with a large enough effect; inconclusive = small, poorly fitted or top-dose-only effect, or another doubt; inactive = no such curve, though single readings can be large; an effect the other way counts as inactive or inconclusive. Potency is read from the fitted curve at half-maximal effect.

SMILES | JMJD2A Tudor | BAZ2B inh | G9a inh | Sfp inh | L3MBTL1 inh | HP1b chromo inh
Cc1cc(NC(=O)Cn2c(=O)nc(-c3ccccc3F)c3cc(Cl)ccc32)ccc1Br | -10% | 1% | -21%[59 µM] | x | x | 22%
CCOC(=O)C1CCCCN1Cc1cccc(Oc2ccccc2)c1 (centres undefined) | 65% | 63% | 53% | 7% | 26% | 107%
O=C1NC(=O)/C(=C/c2ccc(-c3cccc([N+](=O)[O-])c3)o2)S1 | u | u | x | 89µM* | -1% | -8%
O=C(CN1C(=O)C2CCCCC2C1=O)Nc1nc(-c2ccccn2)cs1 (centres undefined) | 79µM* | 35µM* | u | 16µM* | x | u
COc1ccc(CN2C(=O)CN=C2Nc2cc(C)ccc2C)cc1 | -21% | u | u | 6% | x | 20%
COc1cc(C2/C(=C(/O)c3ccc(F)cc3)C(=O)C(=O)N2CCCC(=O)O)ccc1O (centres undefined) | u | 56µM* | x | 19% | 0% | 0%
Cc1ccc(S(=O)(=O)N2CCN(C(=O)COC(=O)CCOc3ccccc3C)CC2)c(C)c1 | -15% | -9% | 11µM* | x | 1% | -1%
O=C(NCCc1ccccc1)C1CCC(=O)N1C1CCCC1 (centres undefined) | -3% | 8% | -10% | 7% | x | 21%
COc1cc2nc(CN(C)CC(=O)Nc3ccc(N4CCOCC4)cc3)[nH]c(=O)c2cc1OC | 2%[57.1 µM] | -8% | -6%[59 µM] | 3.5µM* | 1% | -17%
CCN(c1ccc(OC)cc1)S(=O)(=O)c1ccc2[nH]c3c(c2c1)CCCCC3 | u | u | u | x | x | -15%
O=C(NCc1ccncc1)C(=O)Nc1nccs1 | u | u | 14µM* | -10% | x | 8%
CCOCCCNCc1ccc(OCCC(C)C)c(OC)c1 | u | 56µM* | u | u | x | -33%
COc1cccc(C(=O)c2cn(CC(=O)NCc3ccccc3)c3nc(C)ccc3c2=O)c1 | u | 8% | 14%[59 µM] | x | x | 61%
CN(CP(=O)(O)C(O)c1ccccc1)S(C)(=O)=O (centres undefined) | u | -4% | u | -23% | -4% | 27%
CCOc1ccc(CNC(=O)C2CCN(S(=O)(=O)c3cn(C)cn3)CC2)cc1 | -1% | -31% | -14%[12.7 µM] | x | x | 1%
COc1ccc(N2C(=O)/C(=C/c3ccc([N+](=O)[O-])cc3)N=C2C)c(OC)c1 | -23% | -15% | u | 1% | -8% | -9%
CCOC(=O)c1c(C)n(-c2ccc(C)cc2)c2ccc(OCC(O)CNCC3CCCO3)cc12 (centres undefined) | 13µM* | 28µM* | 16µM* | 45µM* | x | u
Cc1ccc(CNC(=O)c2c(-c3ccccc3Cl)noc2C)o1 | -8% | 0% | -4%[59 µM] | x | x | 31%[57 µM]
COc1ccccc1-c1nnc(C2CCN(C(=O)c3ccc(C)cc3)CC2)o1 | -2% | -9% | 7%[59 µM] | x | x | 47%
CN(C(=O)CSc1nc2cc([N+](=O)[O-])ccc2n1-c1ccc(F)cc1)C1CCS(=O)(=O)C1 (centres undefined) | 79µM* | -29% | 20µM* | -1% | 4% | 25%
CCOc1ccccc1OCCN1CCCC1 | 20µM* | -26% | 79µM* | 12% | 1% | -17%
O=C(COc1ccccc1)Nc1nnc(-c2ccc(Cl)s2)o1 | 89µM* | u | 14% | 6% | x | 46%
COc1ccc(C)cc1NC(=O)Cn1c(=O)cc(C)c2c(C)nn(C)c21 | -14% | -4% | 11%[59 µM] | x | x | 27%
CC1=C(C(=O)Nc2ccccc2)C(c2ccc(C(=O)O)cc2)n2nc(SCC(=O)c3ccc(C)cc3)nc2N1 (centres undefined) | u | -10% | -8%[59 µM] | x | x | u
Cn1cccc1/C=N/NC(=O)c1cc(-c2cccs2)nc2ccccc12 | u | 22µM* | 32µM* | u | u | u

Screens deposited in PubChem by National Center for Advancing Translational Sciences (NCATS).
